Screening data (PubChem BioAssay)
Compounds with a hit are over-represented: about 3.6% of the library has one in this group of screens.
BoNT-A LC inh2: blocks Botulinum neurotoxin A light chain protease; multiplex microsphere protease substrate cleavage, flow cytometry; inhibition, % at 10 µM; hit rate 0.17% among 360,000; also: plate controls were buffer without enzyme for full effect and enzyme alone for no effect
3CLpro inhibitor: SARS-CoV 3CLpro protease inhibition; recombinant SARS-CoV 3CLpro, quenched FRET peptide cleavage; inhibition, % at 6 µM; hit rate 0.14% among 290,000; in the data active = inhibition above about 12%
BJeLR viability: kills HRASV12-expressing BJeLR cells; inhibition, % (no concentration beside the values); hit rate 0.17% among 300,000; BJeLR (HRASV12) viability, CellTiter-Glo ATP luminescence, 48 h; in the data active = inhibition above about 50%; inconclusive = no clear call, values can overlap the other calls
Autofluor counter: counter-screen for toxin protease inhibitors: compound fluorescence; compound autofluorescence counterscreen, microsphere flow cytometry; stronger effect = higher value; fluorescence intensity (test concentration not listed); hit rate 3.1% among 360,000; AID 624483; in the data active = fluorescence intensity above about 16000; inconclusive = no clear call, values can overlap the other calls
Anthrax LF prot: blocks Bacillus anthracis lethal factor protease. AID 588501. hit rate 0.12% among 360,000. inhibition, % at 10 µM. multiplex microsphere protease cleavage assay, LF. P15917; also: plate controls were buffer without enzyme for full effect and enzyme alone for no effect
BoNT F protease: BoNT F light chain protease inhibition; inhibition, % at 10 µM; hit rate 0.22% among 360,000; Multiplex microsphere protease cleavage assay, flow cytometry; AID 588497; in the data active = inhibition above about 35%, passing the limit was not always enough; inconclusive = no clear call, values can overlap the other calls; also: plate controls were buffer without enzyme for full effect and enzyme alone for no effect
* = called active by the depositor; ? = inconclusive; . = no result shown. Rule as the data show it, unless noted: active = inhibition above about 30%; inconclusive = no clear call, values can overlap the other calls; inactive = below that.

SMILES | BoNT-A LC inh2 | 3CLpro inhibitor | BJeLR viability | Autofluor counter | Anthrax LF prot | BoNT F protease
CCCCOc1cccc(-c2nnc(N)s2)c1 | -0.3 | -1.1 | -12.4 | 3386 | 1.6 | -1.4
CC1=C(C(=O)OCc2ccccc2)C(/C=C/c2ccccc2)NC(=S)N1 (stereo unspecified) | 0.3 | 3.0 | 13.0 | 1951 | -0.4 | -5.8
O=C(NC(=S)Nc1ccccc1N1CCCC1)c1ccc(-c2cccc([N+](=O)[O-])c2)o1 | ? | -3.5 | -0.9 | 19601* | -12.0 | -0.2
O=C(c1cc(-c2cccs2)on1)N1CCc2ccccc2C1 | 2.2 | 4.0 | 6.4 | 22720* | -1.7 | -0.1
N#C/C(=C/c1ccc(N2CCCCCC2)o1)c1cccc(F)c1 | 4.2 | 0.6 | 7.7 | 28830* | -1.0 | 1.6
CC(=O)Nc1ccc(NC(=O)CSc2nccn2Cc2ccccc2)cc1 | 4.4 | 1.5 | -4.1 | 20023* | -2.1 | 6.5
N/C(=N\OC(=O)C12CC3CC(CC(C3)C1)C2)c1cccnc1 | 0.0 | 1.6 | 0.2 | 9199 | 1.2 | 13.4
COc1ccccc1C(=O)NCCC(=O)Nc1cccc(S(=O)(=O)N2CCCC2)c1 | -1.0 | . | . | 8823 | -1.6 | -3.2
Cc1ccc(NC(=O)CSc2nccn2Cc2ccccc2)cc1C | -0.4 | -2.9 | -2.1 | 3256 | -10.9 | 1.3
COc1cc(C2CC(=O)Nc3n[nH]c(-c4ccccc4)c32)cc(OC)c1OC (stereo unspecified) | . | -0.4 | 33.7 | . | . | .
CCOC(=O)c1cnc(-n2nc(C)cc2C)nc1NCc1ccccc1 | 3.0 | 3.2 | 6.8 | ? | 5.1 | -3.3
CCc1ccccc1N1CCN(S(=O)(=O)c2cc(OC)ccc2OC)CC1 | ? | 6.4 | 4.9 | 23647* | -5.9 | -2.2
CCOC(=O)C1C(=O)NC(c2ccccc2)=NC1c1ccc(Cl)cc1 (stereo unspecified) | 1.6 | 3.4 | 5.9 | 22764* | -2.2 | 1.0
CCCCc1c(C)c2ccc(OC)c(/C(C)=N\O)c2oc1=O | 0.0 | 0.8 | 3.0 | 2560 | 1.6 | 2.0
Cc1ccc2nc3c(cc(C(=O)NCC4CCCO4)c(=N)n3CC3CCCO3)c(=O)n2c1 (stereo unspecified) | 0.7 | -2.9 | -11.3 | 3882 | 32.9* | 1.9
O=C(CSc1nnnn1-c1cccnc1)Nc1ccccc1F | 1.4 | 5.2 | -2.5 | 5556 | -0.3 | -2.0
Cc1occc1C(=O)N/N=C/c1c[nH]c2ccccc12 | -0.6 | -0.5 | -2.1 | 22938* | -8.2 | -4.7
c1ccc2[nH]c(CN3CCCCCC3)nc2c1 | 1.3 | -8.5 | -16.1 | 20479* | 0.2 | -1.7
COC(=O)c1ccc(NC(=O)CSCc2ccc(C)cc2)cc1 | 1.0 | 0.1 | 8.8 | 22818* | -3.5 | 0.5
Cc1sc(NC(=O)CSc2nnc(CCNC(=O)c3cccs3)n2C)nc1-c1ccccc1 | -0.8 | -0.8 | . | 5953 | -3.6 | -19.4
O=C(Cn1c(=O)oc2ccccc21)Nc1ccc(Cl)cc1Cl | -0.8 | -2.9 | 5.2 | 4423 | 2.9 | ?
Cn1ccnc1SCC(=O)N1CCN(S(=O)(=O)c2ccccc2)CC1 | -1.1 | 0.2 | 3.4 | 4595 | 0.5 | 0.1
CN(C)C(=O)CSc1nnc(CCNC(=O)OC(C)(C)C)o1 | 0.4 | -2.1 | 6.3 | 22750* | -2.9 | 4.1
Fc1ccccc1CCNc1c2c(nc3ncnn13)CCCC2 | -0.4 | 0.3 | 5.5 | 4110 | -6.2 | -6.9
Cc1noc(/C=C/N(C)C)c1S(=O)(=O)N1CCC(C(=O)NC(C)(C)C)CC1 | 1.6 | -0.8 | 2.5 | 5142 | -2.9 | 4.2
SMILES | BoNT-A LC inh2 | 3CLpro inhibitor | BJeLR viability | Autofluor counter | Anthrax LF prot | BoNT F protease
CCn1c(O)c(/C=N/N=C/c2ccccc2)c2ccc(C3=NNC(=O)CC3)cc21 | 1.5 | -3.0 | -2.0 | 22930* | -1.5 | 0.0
CCN(CC)C(=O)Cn1cnc2c1c(=O)n(C)c(=O)n2C | . | 5.4 | -3.0 | . | . | .
CCOC(=O)C1CCN(Cc2ccc(OC)c(C)c2OC)CC1 | -0.8 | -2.8 | 2.1 | 16792* | 1.7 | 0.4
Cc1cc(Cl)c(S(=O)(=O)N2CCN(c3ccc(F)cc3)CC2)cc1OCC(N)=O | -0.3 | 5.8 | 35.1 | 3071 | 1.7 | 0.2
COc1cc(C)c(NC(=S)Nc2ccc(Cl)c(Cl)c2)cc1OC | 0.1 | 4.6 | -2.9 | 1931 | -3.2 | -2.7
O=c1c2ccccc2nc(SCc2cc(F)cc3c2OCOC3)n1Cc1ccco1 | -1.8 | 3.1 | 12.2 | 24180* | -2.8 | -7.6
C=CCOC(=O)C1=C(C)NC(=S)NC1/C=C/c1ccccc1 (stereo unspecified) | -4.6 | -2.5 | -10.1 | 18190* | 0.2 | -9.8
Cc1ccc(-c2nc(S(=O)(=O)c3ccc(C)cc3)c(SCC(N)=O)o2)cc1 | -34.3 | 1.6 | -12.1 | 16360* | -5.3 | -65.5
COc1ccc(S(=O)(=O)Nc2ccccc2C(=O)N2CCOCC2)cc1C | -2.3 | 7.0 | -5.9 | 3798 | -5.1 | 10.2
COc1ccc(CC(=O)Nc2ccc(S(=O)(=O)Nc3nc(C)cc(C)n3)cc2)cc1 | 2.2 | 7.8 | . | 19652* | -5.1 | 2.7
Cc1ccc(NC(=O)N/C=C/c2ccco2)cc1C | ? | 1.9 | -3.9 | 21513* | 1.7 | -2.0
O=[N+]([O-])c1ccc(/C=N\NS(=O)(=O)c2ccc(F)cc2)o1 | 1.2 | -1.4 | -0.5 | 4421 | 0.9 | 4.6
Cn1c(=O)c2c(nc(Br)n2Cc2ccc3ccccc3c2)n(C)c1=O | ? | -3.8 | 10.8 | 20690* | -2.2 | 5.0
CN(C)CCCNCCCNC(=O)c1ccncc1 | 1.3 | 0.8 | -1.4 | 21704* | -7.6 | -0.5
O=C(Nc1cccc(C(F)(F)F)c1)c1ccc2sc([C@@H]3O[C@H](CO)[C@H](O)[C@H](O)[C@H]3O)nc2c1 | -0.4 | . | . | 3664 | -4.8 | 0.3
Cc1cc(C)cc(-n2nc(C)cc2N)c1 | ? | -4.3 | -6.5 | 16680* | -0.4 | -0.2
O=C1CCCC(O)=C1C1NCCc2ccccc21 (stereo unspecified) | -0.7 | 4.0 | -11.3 | 2881 | -0.2 | -0.2
O=C(CCCN1C(=O)S/C(=C\C=C\c2ccccc2)C1=O)Nc1ccc(O)cc1 | -0.8 | -2.1 | -4.9 | 6082 | -2.2 | 2.7
COCCn1c(SCC(=O)NC2CCCC2)nnc1-c1ccco1 | 0.9 | -5.5 | 1.8 | 5359 | -2.8 | 7.5
CCOC(=O)c1[nH]c2cc3c(cc2c1CCCN1C(=O)c2ccccc2C1=O)OCCO3 | ? | 0.3 | -1.5 | 19746* | 1.9 | 2.4
CC12CN3CC(C)(CN(C1)C3c1ccc(F)cc1)C2 (stereo unspecified) | 0.8 | 0.1 | -1.1 | 4363 | 2.4 | -13.3
O=C(NCc1cccc(F)c1)Nc1nnc([C@@H]2C[C@H](O)[C@@H](CO)O2)s1 | 0.1 | . | . | 3750 | -3.3 | -2.3
O=C(CSc1ncccc1C(=O)O)NCCC1=CCCCC1 | 0.2 | -0.4 | 4.3 | 20428* | -2.8 | 1.7
CCOC(=O)C1=C(CNCc2ccc(C)cc2)NC(=O)NC1c1cc(C)ccc1C (stereo unspecified) | 16.8 | 5.2 | 2.0 | 17821* | -17.6 | 8.6
COc1ccc(CN(CCCN2CCOCC2)C(=O)Nc2ccccc2)cc1OC | ? | -2.3 | 2.0 | 22584* | -7.0 | -3.3
